Reference: PubChem BioAssay (NCATS)
Results filed as inconclusive are left out. Unless noted, calls come from the whole dose curve; as a rule, active = well fitted curve in either direction with a large enough effect (not every such curve was filed as active); inconclusive = small, poorly fitted or top-dose-only effect, or another doubt; inactive = flat fitted curve, though single readings scatter.

Assays:
[1] = AP1 Signaling Pathway (AID 357); conditions: ME-180 AP-1-bla reporter, EGF-induced, beta-lactamase ratio, 5 h; at 17.2 µM (top of the series) unless noted;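 note: ME-180 reporter cells stimulated with EGF at its EC50 level; % is set by controls: 0 for no effect and ±100 for the full control effect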
How it was run: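 AP-1-bla ME-180 cells, Opti-MEM + 0.5% dialyzed FBS, plated overnight 37 °C. Cpd titration + EC50 EGF, 5 h 37 °C. CCF4 2.5 h RT; ex 405, em 460/530 ratio → %activity, AC50.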

[2] = NFAT Signaling Pathway (AID 444); conditions: Jurkat NFAT-bla M1, carbachol, beta-lactamase ratio, 5 h; at 17.2 µM (top of the series) unless noted;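 note: carbachol stimulus at about its EC50 of 1 µM final; % is set by controls: 0 for no effect and ±100 for the full control effect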
How it was run: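 Jurkat cells with NFAT-driven β-lactamase reporter and co-expressed M1 receptor, stimulated with carbachol (final 1 uM, ~EC50), compound titration, 5 h at 37 °C. CCF4 loaded 1 h at RT; 460/530 nm ratio gave %activity and AC50.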

[3] = Stat Signaling Pathway (AID 446); conditions: ME-180 SIE beta-lactamase reporter, IL-6 stimulated, 5 h; at 17.2 µM (top of the series) unless noted;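 note: ME-180 cervical cancer cells given 40 pM IL-6 alongside compound; SIE-controlled beta-lactamase reporter measured as 460/530 nm FRET emission ratio; % is set by controls: 0 for no effect and ±100 for the full control effect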
How it was run: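 ME-180 SIE-bla cells; overnight plating; cpd + IL-6 40 pM, 5 h, 37 C; LiveBLAzer 2.5 h RT; 460/530 nm emission ratio. Normalized to 300 pM IL-6 and 125 nM JAK inhibitor controls.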

[4] = target: Glucocorticoid receptor (Homo sapiens) (UniProt P04150); assay: GR-GFP Redistribution (AID 450;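 active = compounds whose dose series gives a full or clear partial fitted curve of increased nuclear translocation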; note: potency is the fitted concentration of half-maximal effect); conditions: U2OS GR-GFP nuclear translocation, laser cytometry, 2 h; series mostly up to 20.6 µM
Sequence of Glucocorticoid receptor (Homo sapiens) (P04150 whole entry, looked up): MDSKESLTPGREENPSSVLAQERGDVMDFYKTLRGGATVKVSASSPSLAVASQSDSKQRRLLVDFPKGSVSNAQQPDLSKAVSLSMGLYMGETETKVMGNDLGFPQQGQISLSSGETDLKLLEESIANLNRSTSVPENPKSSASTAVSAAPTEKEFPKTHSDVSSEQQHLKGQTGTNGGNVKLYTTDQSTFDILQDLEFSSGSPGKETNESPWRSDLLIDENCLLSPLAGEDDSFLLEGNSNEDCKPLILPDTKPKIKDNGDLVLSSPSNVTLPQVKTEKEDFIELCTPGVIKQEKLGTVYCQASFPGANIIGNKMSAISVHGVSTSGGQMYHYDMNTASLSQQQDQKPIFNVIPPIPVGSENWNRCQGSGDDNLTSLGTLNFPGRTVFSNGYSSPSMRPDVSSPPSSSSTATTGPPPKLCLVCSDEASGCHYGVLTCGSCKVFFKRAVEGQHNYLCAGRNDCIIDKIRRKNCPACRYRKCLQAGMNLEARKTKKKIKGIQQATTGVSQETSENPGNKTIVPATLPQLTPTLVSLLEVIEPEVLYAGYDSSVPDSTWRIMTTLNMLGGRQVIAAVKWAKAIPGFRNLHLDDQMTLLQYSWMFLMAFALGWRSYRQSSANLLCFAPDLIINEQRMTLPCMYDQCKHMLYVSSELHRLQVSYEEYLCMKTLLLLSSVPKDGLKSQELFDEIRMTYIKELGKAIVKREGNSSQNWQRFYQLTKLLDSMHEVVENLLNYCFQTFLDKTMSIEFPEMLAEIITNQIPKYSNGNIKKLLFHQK

Cc1ccc(-c2nnc(-c3cccc(Br)c3)o2)cc1
inactive: activity change, negative = inhibition [1] 14.2% | activity change, negative = inhibition [2] -11.6% | activity, negative = inhibition [3] 12.4% | Potency [4] > 20.6 µM

NS(=O)(=O)c1cc2c(cc1Cl)NC(C1C[C@H]3C=C[C@@H]1C3)NS2(=O)=O (some centres not stated)
inactive: activity change, negative = inhibition [1] 4.88% | activity change, negative = inhibition [2] -20.1% | activity, negative = inhibition [3] -0.0433% | Potency [4] > 20.6 µM

c1ccc(Cc2nn[nH]n2)cc1
inactive: activity change, negative = inhibition [1] 7.13% | activity change, negative = inhibition [2] -3.11% | activity, negative = inhibition [3] 8.05% | Potency [4] > 20.6 µM

Cc1nc2ccccc2cc1O
inactive: activity change, negative = inhibition [1] 13.6% | activity change, negative = inhibition [2] 7.71% | activity, negative = inhibition [3] 5.42% | Potency [4] > 20.6 µM

CCCCCC1CC(CC#CCN2CCOCC2)C(=O)O1 (configuration not stated)
inactive: activity change, negative = inhibition [1] 9.22% | activity change, negative = inhibition [2] -1.87% | activity, negative = inhibition [3] -2.28% | Potency [4] > 20.6 µM

COCc1[nH]nc2c1C(c1ccnc3ccccc13)C(C#N)=C(N)O2 (configuration not stated)
inactive: activity change, negative = inhibition [1] -7.4% | activity change, negative = inhibition [2] 17.7% | activity, negative = inhibition [3] -1.49% | Potency [4] > 20.6 µM

CC(=O)Nc1ccc(OC(=O)CC2SC(=O)NC2=O)cc1 (configuration not stated)
inactive: activity change, negative = inhibition [1] 6.63% | activity change, negative = inhibition [2] 11.3% | activity, negative = inhibition [3] 5.85% | Potency [4] > 20.6 µM

C=CCn1c(-c2ccccc2)n[nH]c1=S
inactive: activity change, negative = inhibition [1] 6.97% | activity change, negative = inhibition [2] -4.63% | activity, negative = inhibition [3] 3.46% | Potency [4] > 20.6 µM

CC1(C)Cc2[nH]c(=O)c(C#N)cc2CS1
inactive: activity change, negative = inhibition [1] 19.5% | activity change, negative = inhibition [2] -1.45% | activity, negative = inhibition [3] 10.8% | Potency [4] > 20.6 µM

CN(C)C=C1C(=O)c2ccccc2C1=O
inactive: activity change, negative = inhibition [1] 6.29% | activity change, negative = inhibition [2] 3.97% | activity, negative = inhibition [3] 1.64% | Potency [4] > 20.6 µM

Cc1c(OCc2ccccc2)c(=O)ccn1Cc1ccccc1
inactive: activity change, negative = inhibition [1] -8.27% | activity change, negative = inhibition [2] -0.234% | activity, negative = inhibition [3] 1.99% | Potency [4] > 20.6 µM

COc1ccc(/C(O)=C2/C(=O)C(=O)N(CCCN(C)C)C2c2cccc(Cl)c2)cc1OC (configuration not stated)
inactive: activity change, negative = inhibition [1] -5.39% | activity change, negative = inhibition [2] 6.97% | activity, negative = inhibition [3] 3.83% | Potency [4] > 20.6 µM

c1cncc(-c2nnc3sc(-c4ccco4)nn23)c1
inactive: activity change, negative = inhibition [1] -2.13% | activity change, negative = inhibition [2] 4.1% | activity, negative = inhibition [3] -6.03% | Potency [4] > 20.6 µM

CC1=C(C(=O)Nc2ccccc2)C(c2ccncc2)C(C#N)=C(SCC(=O)NC(C)C)N1 (configuration not stated)
inactive: activity change, negative = inhibition [1] -5.76% | activity change, negative = inhibition [2] 1.05% | activity, negative = inhibition [3] -4.3% | Potency [4] > 20.6 µM

O=C(NCc1ccccc1)C1C(=O)N(Cc2ccccc2)C(=O)C1C1(O)CCCC1 (configuration not stated)
inactive: activity change, negative = inhibition [1] -16.6% | activity change, negative = inhibition [2] 23.6% | activity, negative = inhibition [3] -6.02% | Potency [4] > 20.6 µM

Cn1ncc2c(Nc3ccccc3Br)ncnc21
inactive: activity change, negative = inhibition [1] 5.55% | activity change, negative = inhibition [2] 17% | activity, negative = inhibition [3] -3.41% | Potency [4] > 20.6 µM

CN(C)S(=O)(=O)Nc1ccc(NS(=O)(=O)N(C)C)c(S(=O)(=O)c2ccccc2)c1
inactive: activity change, negative = inhibition [1] -9.87% | activity change, negative = inhibition [2] -5.57% | activity, negative = inhibition [3] 21.4% | Potency [4] > 20.6 µM

CN(C)c1nc(OCCOC(=O)Nc2ccc(Cl)cc2Cl)nc(N(C)C)n1
inactive: activity change, negative = inhibition [1] -3.73% | activity change, negative = inhibition [2] -3.72% | activity, negative = inhibition [3] -7.35% | Potency [4] > 20.6 µM
